We go through 15 molecules from paper PMC12136788.

Where a chain is given by its changes, count along the chain named. Whole data set: some 5,800 sequences, median “enrichment r” near 0.54, cut for the highest 2% near 16. The sample holds the highest values, similar sequences and a random draw of the others, so the mix is not that of the screen.

B1: chr19:42216679:42217007:-|CDS|ENSG00000160570|control|control|control (ssRNA)
RNA: GGGAGUUCUACAGUCCGACGAUCCUUUCUGCUGGAUGAGGCUCCUGGCGCCGCCGGAGGCUUAGCCCGGGCCCGCAGCGGCCUAGAGCUCCUGCUGGAGCUGGAGCGCCGCGGGCAGUGCGACGAGAGCAACCUGCGGCUGCUCAACAGAGGAUUGAGCAUCA
B2: chr1:111117940:111118053:-|3pUTR|ENSG00000156171|unk|total|mutant (ssRNA)
RNA: GGGAGUUCUACAGUCCGACGAUCAGGCUGACAGUAACACUGAUGAAUGCUGAUAAUCAGGAAACAUGAAAGAAGCCAUUUGACCGAUUAUUCUAAAGGAUAUCAUCAAGAAGACUAUUAAAAACACCUAUGCCUAUACUUUUUCAACAGAGGAUUGAGCAUCA
B3: chr8:76983344:76983445:-|CDS|ENSG00000164751|msi1|total|mutant (ssRNA)
RNA: GGGAGUUCUACAGUCCGACGAUCAGCCACCAGUGGCAAAGAAUGCGCUCUAUGUGGAGAGUGGCCCACCAUGCCUCACACCACCGGAUGUGAGCAUAUUUUCUGUUAUUUCUGUGCUAAGAGCCGUUUCUUAUUUGACGUGUACAACAGAGGAUUGAGCAUCA
B4: chr12:101746137:101746238:-|3pUTR|ENSG00000111670|msi1|total|mutant (ssRNA)
RNA: GGGAGUUCUACAGUCCGACGAUCGGUCCGUAAAUUAUUGCAGGCCACCUGUGUCUUUGUCAUACAUUCUUCUUGCUGUUGUUCCGUUUGUUUUUUUUCAAACAACCCUCUAAAAAUGUAAAAACCAUGUUCCGCUUGCAGCUGCAACAGAGGAUUGAGCAUCA
B5: ENSG00000070961:be:win_2001|CDS|ENSG00000070961|bound_else_gene|NA|bound_elsewhere_windowed (ssRNA)
RNA: GGGAGUUCUACAGUCCGACGAUCAAAUGAUAUUGUCACCGGCCUUACAUGCAUUGCUGUUGUGGGGAUUGAAGAUCCUGUGAGACCUGAGGUGCCAGAUGCAAUUAAAAAGUGUCAGAGGGCUGGAAUUACUGUGCGGAUGGUCAACAGAGGAUUGAGCAUCA
B6: ENSG00000145990:stop:overlap|stop_codon|ENSG00000145990|stop_codon|NA|stop_codon (ssRNA)
RNA: GGGAGUUCUACAGUCCGACGAUCUGAGCCCCGCCUACCUGAUCAGCGAGGCCAUGCGCCGCAGCAGGAUGUCCCUCUACUGUUAGCACAGAUUGAGAACCUCGGGGACUUGAGCCUUCUGCAGGGGAUGUCCACAGAGAGGGACAACAGAGGAUUGAGCAUCA
B7: chr9:124811826:124811928:+|3pUTR|ENSG00000185585|msi1|FALSE|unique (ssRNA)
RNA: GGGAGUUCUACAGUCCGACGAUCAAGAAAUUUUCUAGCCCAACUCCCUGUUUCAUGAAAGAGAAAAGAGGCUCAGAAAAGUUUAGAGAGCAGCUCAGUGUCACACUGGGAGCUGGGCACAGCCGAUCUCCUUCCAGAAGGGUUCAACAGAGGAUUGAGCAUCA
B8: chr4:110049619:110049852:-|3pUTR|ENSG00000170522|msi1|FALSE|unique (ssRNA)
RNA: GGGAGUUCUACAGUCCGACGAUCUUGUUCAAUGUGACAUAAUAGUAUUAUAAUUGGUUAAGUAGCUUAAUGAUUAGGCAAACUAGAUGAAAAGAUUAGGGGCUUCCACACUGCAUAGAUUACACGCACAUAGCCACGCAUACACAACAGAGGAUUGAGCAUCA
B9: chr6:53267885:53267986:-|3pUTR|ENSG00000012660|msi1_unk|total|mutant (ssRNA)
RNA: GGGAGUUCUACAGUCCGACGAUCUUUAAUGUAAAUCUAACCGUACUUGUAAUUUCUUUCUGCUCCGAAUCUAAAGAUGUGUUCCGAACCUCUUGUUUAAAAAUAACCGACUGCUUAUCAUAAAAUCACAUCUCACACAUUUGACAACAGAGGAUUGAGCAUCA
B10: chr4:110049619:110049852:-|3pUTR|ENSG00000170522|msi1|total|mutant (ssRNA)
RNA: GGGAGUUCUACAGUCCGACGAUCUUGUUCAAUGUGACAUAACCGUAUUAUAAUUGGUUAAGCCGCUUAAUGAUCCGGCAAACCCGAUGAAAAGAUCCGGGGCUUCCACACUGCACCGAUUACACGCACACCGCCACGCAUACACAACAGAGGAUUGAGCAUCA
B11: chr2:171983412:171983537:+|3pUTR|ENSG00000128708|unk|FALSE|unique (ssRNA)
RNA: GGGAGUUCUACAGUCCGACGAUCUGAUGACUUUAAUUUUAAAAUCUUGUGACAUUUUGCUUAUACUAAAAGUUAUCUAUCUUUAGUUGAAUAUUUUCUUUUGGAGAGAUUGUAUAUUUUAAAAUACUGUUUAGAGUUUAUGAGCAACAGAGGAUUGAGCAUCA
B12: chr6:53267885:53267986:-|3pUTR|ENSG00000012660|msi1_unk|FALSE|overlapping (ssRNA)
RNA: B9 RNA with C40U, C41A, C64U, C65A, C83U, C84A, C106U, C107A
B13: chr9:14618660:14618761:-|3pUTR|ENSG00000175893|msi1|FALSE|unique (ssRNA)
RNA: GGGAGUUCUACAGUCCGACGAUCUUAGCUUUCCACAGGGAUUUCUUGAAAUGCUUUUGUUAUUAAACUCAAAAGGCAGUGAUUAGGAUGAAAUAAUUGUACAUAAUUUAUUUUAGUACUGACAGUGUUACAGAUUCUAAUUUACAACAGAGGAUUGAGCAUCA
B14: ENSG00000198589:be:win_4601|CDS|ENSG00000198589|bound_else_gene|NA|bound_elsewhere_windowed (ssRNA)
RNA: GGGAGUUCUACAGUCCGACGAUCUGGCAGUAGUAUACUUUAUCUCUGUUCUUAUGGUCUCCAAGUACAGAGACAUUUUGGAACCCCAAAAUGAAAGGCAUAGCCAGUCAUGUACAGAAACUGGCAGUGAAAAUGAGAAUGUAUCAACAGAGGAUUGAGCAUCA
B15: chr4:17843545:17843646:+|3pUTR|ENSG00000109805|msi1|total|mutant (ssRNA)
RNA: GGGAGUUCUACAGUCCGACGAUCCUGUGCGCUUCCACGUUACUUUGGCCUGUAUUAAAGCAGCCGAGCAGCAUCAGUUAUUACCGUCCAGAAAAAGUGUGCAUCAGUCAGUCACACAGAUUUAUCACAAUCUGAGGUGGGCCUCAACAGAGGAUUGAGCAUCA

Sequence of MSI1 full-length (Q61474 whole entry): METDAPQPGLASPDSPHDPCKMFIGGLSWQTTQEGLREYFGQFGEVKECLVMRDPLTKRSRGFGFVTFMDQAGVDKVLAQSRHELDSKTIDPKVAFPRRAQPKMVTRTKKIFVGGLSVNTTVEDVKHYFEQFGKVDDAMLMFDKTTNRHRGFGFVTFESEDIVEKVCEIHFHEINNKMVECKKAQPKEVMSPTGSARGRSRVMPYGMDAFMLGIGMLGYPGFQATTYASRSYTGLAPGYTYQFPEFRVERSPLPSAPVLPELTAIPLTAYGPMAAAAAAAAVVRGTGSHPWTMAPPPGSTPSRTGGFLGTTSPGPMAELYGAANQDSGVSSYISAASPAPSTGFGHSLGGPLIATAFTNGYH

The assay has as its target MSI1 full-length (mouse, UniProt Q61474 1-362). The assay is described as follows: nsRBNS (natural sequence RNA bind-n-seq); RBNS binding buffer (assumed for nsRBNS): 25 mM Tris pH 7.5, 150 mM KCl, 3 mM MgCl2, 0.01% Triton X-100, 500 ug/ml BSA, 20 U/ml SUPERase-In, 4 C; UNK is unkempt and MSI1 is Musashi-1; names of the RNAs are library labels; protein concentration not given here; high values mean tight binding.
B1 came in with a binding signal of 0.233 enrichment R.

Molecule B2 registered a binding signal of 0.337 enrichment R. B3 came in with a binding signal of 0.344 enrichment R. Turning to B4, the binding signal was 0.343 enrichment R. B5 registered a binding signal of 0.416 enrichment R. Regarding B6, the binding signal was 0.305 enrichment R. Molecule B7 had a binding signal of 0.831 enrichment R. B8 showed a binding signal of 43.1 enrichment R.

B9 showed a binding signal of 1.15 enrichment R.

B10 came in with a binding signal of 0.468 enrichment R.

Turning to B11, the binding signal was 3.32 enrichment R. Molecule B12 gave a binding signal of 26.6 enrichment R. For B13, the binding signal worked out at 1.51 enrichment R. For the molecule B14, the binding signal is 0.339 enrichment R. In the case of B15, the binding signal turned out to be 0.782 enrichment R.
